# HSF1 inhib = HSF1 inhibition; NIH3T3-HGL HSE-luciferase, MG132-induced, luminescence 8 h; stronger effect = lower value; hit rate 0.77% among 300,000; activity change, negative = inhibition, % at 7.5 µM (by protocol);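 active = more than half of replicate wells show activity change below -50%, luminescence cut by over half; inconclusive = some wells, but at most half, below -50%; inactive = no replicate well below -50%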;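 note: luciferase reports HSF-1 transcriptional activity via heat shock element; 0% = median of DMSO wells and -100% = zero luminescence signal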
# NR0B1 inh = NR0B1 (DAX1) inhibition | HEK293 Gal4-DAX1 luciferase reporter, luminescence | inhibition, % at 6.75 µM | P51843 | AID 504766 | hit rate 0.99% among 340,000;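 active = inhibition above the mean over all tested compounds plus 3 SD, cut at about 4.2% in these data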;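 note: 0% = DAX1-transfected cells with DMSO and 100% = empty-vector control cells with DMSO; inhibition shows as a rise in luminescence from relieved DAX1 repression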
# FXN GAA850 act = activators of GAA850 frataxin (FXN) promoter; HEK293 lucGAA850 FXN promoter luciferase reporter, 24 h; percent of 10 µM SAHA response; activation, % at 6 µM; hit rate 0.56% among 360,000;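 active = activation above the average of all compounds screened plus 3 SD, cutoff fixed separately per campaign, cut at about 7.5% in these data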;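 note: 0% = DMSO wells and 100% = 10 µM SAHA wells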
# HSF-1 act = increases HSF-1 driven luciferase reporter signal; NIH3T3-HGL HSF-1 luciferase reporter, MG132, 8 h; 100% = twice DMSO control signal; activation, % at 9 µM; hit rate 1.7% among 300,000;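 active = mean replicate activation of at least 50% with a set share of replicates each reaching 50%; inconclusive = only one of those two conditions met; inactive = mean below 50% and too few replicates reaching it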;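 note: 0% = median of the neutral control wells and 100% = twice that signal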
# AHR act = human AHR activation | hit rate 2.5% among 320,000 | P35869 | activation, % at 5 µM | AHR-responsive luciferase reporter cells, luminescence; in the data active = activation above about 47%;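 note: 0% = vehicle wells and 100% = reference agonist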
# Target sequence (P35869 whole entry, looked up): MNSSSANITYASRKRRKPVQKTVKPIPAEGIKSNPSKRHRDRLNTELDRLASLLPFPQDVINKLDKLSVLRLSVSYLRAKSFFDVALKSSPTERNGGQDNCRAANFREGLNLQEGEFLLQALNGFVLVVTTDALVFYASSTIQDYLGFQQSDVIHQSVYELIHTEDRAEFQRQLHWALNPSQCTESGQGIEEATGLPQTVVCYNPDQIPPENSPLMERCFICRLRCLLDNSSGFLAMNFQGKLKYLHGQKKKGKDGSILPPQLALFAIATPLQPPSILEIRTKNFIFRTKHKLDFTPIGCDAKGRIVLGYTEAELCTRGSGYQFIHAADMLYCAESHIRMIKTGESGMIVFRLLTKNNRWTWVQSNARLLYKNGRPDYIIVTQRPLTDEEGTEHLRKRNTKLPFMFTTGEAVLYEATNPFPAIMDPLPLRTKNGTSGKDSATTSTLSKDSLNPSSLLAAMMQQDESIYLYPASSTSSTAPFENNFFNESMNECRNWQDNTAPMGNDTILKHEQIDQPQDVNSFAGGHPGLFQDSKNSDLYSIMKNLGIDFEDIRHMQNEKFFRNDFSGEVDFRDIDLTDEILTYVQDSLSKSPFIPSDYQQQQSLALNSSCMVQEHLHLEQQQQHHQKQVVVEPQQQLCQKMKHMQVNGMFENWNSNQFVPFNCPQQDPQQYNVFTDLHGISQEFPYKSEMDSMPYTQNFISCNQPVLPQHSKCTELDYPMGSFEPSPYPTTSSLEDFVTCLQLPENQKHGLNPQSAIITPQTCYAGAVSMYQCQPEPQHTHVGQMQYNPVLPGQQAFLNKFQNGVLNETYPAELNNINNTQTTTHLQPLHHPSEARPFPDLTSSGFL
# The depositor's hits bear a star; u = inconclusive; x = no result shown. Shown are actives, neighbours in structure and some others; about 5.4% of the full set was active somewhere.
SMILES,HSF1 inhib,NR0B1 inh,FXN GAA850 act,HSF-1 act,AHR act
N#C/C(=C\c1ccc(-c2ccc(C(=O)O)cc2)o1)C(=O)NCC1CCCO1 (stereo not given),-18,1,3,-33,2
N/C(=N\OC(=O)c1ccccc1Cl)c1ccncc1,-3,0,3,34,59*
Cc1ccc(Nc2nc(CSc3nnnn3C)cs2)cc1,18,1,5,27,31
COc1ccc(-c2cnc3cccnn23)cn1,x,x,2,x,x
Cc1cc(NC(=O)C(C)SCC(=O)OCC(=O)N(C)c2ccccc2)no1 (stereo not given),4,4.6*,2,-6,1
C=CCn1c(NCc2c[nH]c3ccccc23)nc2ccccc21,17,1,1,25,15
Fc1ccc(-c2cc(-c3ccccc3)nc(-n3cccn3)n2)cc1,-69*,-1,-1,-75,-10
COc1ccc(-c2cc3ccc(O)cc3oc2=O)cc1OC,-2,0,5,14,9
COc1cc2ncnc(NCCCN3CCOCC3)c2cc1OC,3,-1,1,7,0
O=C(CCC(=O)OCC(=O)c1ccccc1)Nc1cccc2cccnc12,0,1,0,5,1
CCN(CC)Cc1c(O)ccc2c1O/C(=C\C=C\c1ccccc1)C2=O,82,-1,-12,116*,-4
CC(=O)N(CC#CCN(C(C)=O)c1ccccc1)c1ccccc1,x,2,3,x,x
O=C(Nc1ccc(F)c(Cl)c1)c1nsc(Cl)c1Cl,29,4,3,43,30
O=C(c1ccc2c(=O)n(Cc3ccccc3)c(=S)[nH]c2c1)N1CCOCC1,-87*,1,0,-90,2
CCCCn1c(N)c(N(CC(C)C)C(=O)c2cc(-c3ccncc3)nc3ccccc23)c(=O)[nH]c1=O,6,1,1,-1,14
Nc1nnc(/C=C/c2ccccc2Cl)s1,35,1,5,70*,2
Cc1cccc(-c2noc(-c3ccoc3C)n2)c1,24,1,6,43,5
C/C=C/c1ccc(OCC(=O)OCc2csc(CC(=O)Nc3ccccc3C)n2)c(OC)c1,-11,5.9*,1,18,2
COc1cc(/C=N/NC(=O)c2c(C)nc3ccc(Cl)cn23)cc(OC)c1OC,8,5.3*,1,17,x
NS(=O)(=O)c1c(Sc2ccccc2C(=O)O)ccc2ccccc12,-19,1,3,-23,21
O=C(O)CCc1ccc(-c2cccs2)n1NC(=O)c1cccs1,38,4.5*,1,27,-1
Nc1nc(-c2ccccc2)c(N=Nc2cccc3ccccc23)s1,2,0,3,-3,70*
Cn1c(O)c(/C=C2\C=Nc3ccccc32)sc1=Nc1ccc(C(=O)O)cc1,3,3,2,-6,51*
O=C(CSc1ncccn1)c1ccccc1Br,-5,4.3*,5,24,6
CCn1c(SCC(=O)Nc2ccc(C)cc2)nc(O)cc1=O,0,4.5*,-1,3,2
SMILES,HSF1 inhib,NR0B1 inh,FXN GAA850 act,HSF-1 act,AHR act
CC(=O)NC(=S)Nc1ccc(-c2nc3ccc(C)cc3s2)cc1,x,4,2,x,-1
Cc1sc(NC(=O)c2oc3ccccc3c2C)c(C#N)c1C,11,1,0,33,9
Cc1ccc2cc(NC(=O)C3(C)CCN3C(C)C)ccc2n1 (stereo not given),x,x,1,x,x
COc1ccc(-c2cc(=O)c3cc(O)ccc3o2)cc1,27,5.2*,5,33,0
Cc1nc2ccccn2c1C(=O)/C=C/c1cccc([N+](=O)[O-])c1,13,0,3,46,60*
O=C(CCC1CCN(Cc2nccs2)CC1)Nc1ccccc1,x,2,0,x,x
N=c1n(CCN2CCOCC2)c2ccccc2n1CC(=O)c1ccc(Cl)c(Cl)c1,5,2,1,-2,91*
Cc1ccc(S(=O)(=O)N2CCN(C(=O)CN3CCN(c4ccc(O)cc4)CC3)CC2)cc1,x,0,0,x,x
O=C(Nc1ccc(Cl)cc1)Nc1ccc2c(c1)OCO2,17,1,4,14,59*

# Assay outcomes as filed in PubChem.
